Activity calls are given as the source filed them.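 The calls were made as follows, unless noted: active = fluorescence slope after compound addition differing from the mean of all screened samples at 99.7% confidence, in either direction; inactive = the rest.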
How the values were obtained:
[1] = inhibitors of TNFa-induced NFkB p65 translocation, primary screen, imaging, HUVEC, MLSMR starter and 10KST1 sets (AID 438;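 active = inhibition above 20% together with a positive visual image hit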;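 also: compound added about 3h40 before a 20 min TNFalpha stimulation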;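 as to inhibition: signal is the nuclear over cytoplasmic p65 intensity ratio per well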); details: HUVEC TNFa-induced p65 nuclear translocation; cell count: measured here: nuclei count (cytotoxicity indicator), at 2.08 µM; inhibition: at 2 µM, stronger effect = higher value, 0% TNFa-plus-vehicle, 100% no-TNFa wells
[2] = inhibitors of mutant huntingtin aggregation, primary screen, imaging, exon1htt(103Q)mCFP cells, high-content imaging (AID 483;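 active = visual image review flags a hit and inhibition of aggregation exceeds 20%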;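 also: compound exposure lasted 3 days before fixation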;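 as to nuclei count: percent of the per-plate median nuclei count of sample wells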); details: exon1htt(103Q)mCFP cell line, aggregate imaging, at 2 µM; inhibition of aggregation: stronger effect = higher value; nuclei count: measured here: cell count, toxicity
[3] = inhibitors of E-selectin induction by TNFa, primary screen, imaging, HUVEC, immunofluorescence, MLSMR starter and 10KST1 sets (AID 487;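 active = visually confirmed hit in the image check and inhibition above 20%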;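 as to inhibition: signal is fraction of cell area covered by stained E-selectin grains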;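 as to nuclei count: 100% = median nuclei count of all wells on the same plate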); details: HUVEC TNFalpha-induced E-selectin immunofluorescence imaging, at 2 µM; inhibition: stronger effect = higher value; nuclei count: measured here: cell number, toxicity
[4] = target: Voltage-gated potassium channel subunit beta-2 (Rattus norvegicus) (UniProt P62483); experiment: KvBeta enzyme negative modulators, primary screen, biochemical, NADPH fluorescence (AID 622;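 active = fluorescence slope higher than the sample average by over 3 SD, cut at about -0.22 in these data, passing the limit was not always enough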;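 also: slope of raw intensity against log time taken from 70 to 1610 s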); details: recombinant KvBeta, 4-cyanobenzaldehyde reduction, at 10 µM, stronger effect = higher value
Chain of Voltage-gated potassium channel subunit beta-2 (Rattus norvegicus) (P62483 whole entry, looked up): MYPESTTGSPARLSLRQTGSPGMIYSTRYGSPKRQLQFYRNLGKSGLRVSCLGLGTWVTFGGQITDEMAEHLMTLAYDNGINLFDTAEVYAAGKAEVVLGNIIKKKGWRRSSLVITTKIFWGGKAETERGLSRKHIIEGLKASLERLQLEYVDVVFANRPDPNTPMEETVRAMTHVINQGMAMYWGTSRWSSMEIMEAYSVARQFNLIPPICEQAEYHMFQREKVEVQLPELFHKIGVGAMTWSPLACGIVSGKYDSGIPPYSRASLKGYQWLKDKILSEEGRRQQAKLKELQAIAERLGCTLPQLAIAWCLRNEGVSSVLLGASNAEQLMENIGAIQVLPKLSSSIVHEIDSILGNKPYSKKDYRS

[5] = target: Voltage-gated potassium channel subunit beta-2 (Rattus norvegicus) (UniProt P62483); experiment: KvBeta positive modulators, primary screen, biochemical, NADPH fluorescence (AID 623;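 active = NADPH fluorescence slope more negative than the mean of all samples by about 3 SD, 99.7% confidence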;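 also: fluorescence intensity change per second fitted from 20 to 320 s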); details: Recombinant KvBeta, NADPH fluorescence decrease slope, 10 min; at 10 µM; stronger effect = lower value
[6] = target: Alpha-2C adrenergic receptor (Homo sapiens) (UniProt P18825); experiment: modulators of alpha2C/GIRK thallium flux, primary screen, cell-based, HEK293 alpha2C/GIRK1/2 (AID 624); details: thallium flux BTC fluorescence, at 10 µM, actives lie on both sides;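 also: slope of fluorescence ratio to pre-addition baseline per second over 15 to 24 s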
Chain of Alpha-2C adrenergic receptor (Homo sapiens) (P18825 whole entry, looked up): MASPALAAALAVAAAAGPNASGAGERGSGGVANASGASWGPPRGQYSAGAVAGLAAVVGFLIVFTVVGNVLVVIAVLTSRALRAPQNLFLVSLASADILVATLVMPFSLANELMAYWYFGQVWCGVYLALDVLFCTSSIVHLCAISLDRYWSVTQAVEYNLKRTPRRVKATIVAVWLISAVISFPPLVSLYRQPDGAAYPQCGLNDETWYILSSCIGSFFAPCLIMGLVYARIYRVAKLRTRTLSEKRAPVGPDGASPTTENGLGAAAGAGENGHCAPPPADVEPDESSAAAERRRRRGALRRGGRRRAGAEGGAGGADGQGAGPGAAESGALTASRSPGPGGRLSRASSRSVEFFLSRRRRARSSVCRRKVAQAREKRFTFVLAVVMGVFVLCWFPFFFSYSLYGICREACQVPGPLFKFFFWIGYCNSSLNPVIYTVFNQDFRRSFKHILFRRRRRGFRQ

[7] = inhibitors of Sendai virus-induced IRF3 signaling, primary screen, TLR/RLR signaling modifier project, cell-based, Sendai virus stimulus, luciferase, 10K MLSCN set (AID 602276;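 active = inhibition at or above 50% at 10 µM; inactive = inhibition below 50%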;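 also: firefly luciferase from ISG56 promoter only with Renilla not read in this screen; 0% = Sendai virus plus DMSO and 100% = medium plus DMSO without virus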); details: HEK293 RL24 IRF3 luciferase reporter, at 10 µM, stronger effect = higher value
[8] = inhibitors of poly I:C-induced TLR3 signaling, primary screen, cell-based, poly I:C stimulus, luciferase, 10K MLSCN set (AID 602277;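 active = inhibition of the reporter signal at or above 50%; inactive = inhibition below 50%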); details: HEK293-TLR3 RL24 IRF3 luciferase reporter, at 10 µM, stronger effect = higher value

| Structure (SMILES) | cell count [1] | inhibition [1] | inhibition of aggregation [2] | nuclei count [2] [%] | inhibition [3] | nuclei count [3] [%] | fluorescence slope [4] | NADPH fluorescence slope [5] | slope [6] | inhibition [7] | inhibition [8] |
| --- | --- | --- | --- | --- | --- | --- | --- | --- | --- | --- | --- |
| CCOc1ccc(-c2nnc3sc(-c4c(OC)cccc4OC)nn23)cc1 | 434 | 2.8% (inactive) | 0.4% (inactive) | 102 | -65.6% (inactive) | 111 | -0.609 (inactive) | -3.7e-05 (inactive) | 0.00506 (inactive) | 10.1% (inactive) | 3.17% (inactive) |
| CCn1c(SCC(=O)c2ccc(C)cc2)nnc1-c1ccoc1C | 446 | -11.7% (inactive) | 3.7% (inactive) | 77.4 | -138% (inactive) | 119 | -0.329 (inactive) | -6.6e-05 (inactive) | 0.00433 (inactive) | -8.3% (inactive) | -36.4% (inactive) |
| COc1cc(NC2=CC(=O)CC(C)(C)C2)cc(OC)c1 | 346 | 7.5% (inactive) | -8.1% (inactive) | 110 | -3.1% (inactive) | 103 | -0.373 (inactive) | 6.9e-06 (inactive) | 0.00551 (inactive) | -4.89% (inactive) | -12.1% (inactive) |
| c1ccc(OCc2nc(-c3ccccc3)no2)cc1 | 300 | 2.6% (inactive) | 12.9% (inactive) | 87.7 | -72.6% (inactive) | 91.1 | -0.539 (inactive) | 4.5e-05 (inactive) | 0.0046 (inactive) | -80.4% (inactive) | -193% (inactive) |
| COC(=O)c1c(C#N)c(N)nc2c1CCC2 | 474 | -0.6% (inactive) | 18.2% (inactive) | 80.9 | 33.1% (inactive) | 92.6 | -0.00808 (active) | -2e-06 (inactive) | 0.00834 (inactive) | 9.2% (inactive) | 8.56% (inactive) |
| CCc1nc(SCc2cc(Cl)ccc2OC)n[nH]1 | 661 | 8.7% (inactive) | -8.3% (inactive) | 95.5 | -47.4% (inactive) | 103 | -0.36 (inactive) | -6.3e-05 (inactive) | 0.00554 (inactive) | -11.3% (inactive) | -22.3% (inactive) |
| CCCC(=O)Nc1nc2ccc(S(N)(=O)=O)cc2s1 | 718 | -1.8% (inactive) | -16.5% (inactive) | 102 | -9.7% (inactive) | 100 | -0.406 (inactive) | 5.8e-05 (inactive) | 0.00596 (inactive) | -18.7% (inactive) | -57.7% (inactive) |
| Cc1ccc(NC2=NC3(CCCCC3)N=C(N)N2)c(C)c1 | 530 | -4.7% (inactive) | 4.5% (inactive) | 76.2 | -59.7% (inactive) | 99.3 | -0.598 (inactive) | -4.3e-05 (inactive) | 0.00486 (inactive) | -10.3% (inactive) | 8.58% (inactive) |
| COC(=O)c1cc(OC)c(OCc2cc(C(=O)OC)oc2C)c(OC)c1 | 753 | 1.5% (inactive) | -6.3% (inactive) | 106 | 32.8% (inactive) | 85.7 | -0.396 (inactive) | -6.5e-05 (inactive) | 0.00675 (inactive) | 17% (inactive) | 34.7% (inactive) |
| O=C(Nc1ccccc1-c1ccccc1)NC1CCN(CC(=O)N2CCOCC2)CC1 | 537 | -39.8% (inactive) | -5% (inactive) | 113 | -63.8% (inactive) | 109 | -0.433 (inactive) | -7.3e-05 (inactive) | 0.00795 (inactive) | 9.32% (inactive) | 27.5% (inactive) |
| Cc1ccc(N2C(=O)c3ccccc3C2Nc2cccnc2)nc1 (centres undefined) | 513 | -7.7% (inactive) | 2.4% (inactive) | 92.8 | -91.7% (inactive) | 138 | -0.585 (inactive) | 2e-05 (inactive) | 0.0064 (inactive) | -2.85% (inactive) | 4.9% (inactive) |
| OC(COc1ccccc1)CN1C2=NCCCN2c2ccccc21 (centres undefined) | 295 | 1.6% (inactive) | -3.1% (inactive) | 81.2 | 5.3% (inactive) | 79.2 | -0.608 (inactive) | -4.2e-06 (inactive) | 0.00402 (inactive) | 20% (inactive) | 30.6% (inactive) |
| CCN(C1CCCCC1)S(=O)(=O)c1ccc(S(=O)(=O)N2CCN(CCC#N)CC2)cc1 | 870 | 3.3% (inactive) | 8% (inactive) | 102 | -28.6% (inactive) | 108 | -0.584 (inactive) | -1.5e-05 (inactive) | 0.00677 (inactive) | -5.6% (inactive) | 52% (active) |
| O=S(=O)(c1cccc(-c2nnco2)c1)N1CCCC1 | 453 | 0.5% (inactive) | -4.5% (inactive) | 95.9 | 0.2% (inactive) | 108 | -0.519 (inactive) | -4.3e-05 (inactive) | 0.00457 (inactive) | 8.27% (inactive) | 13.9% (inactive) |
